# Results reported in PubChem BioAssay AID485344 (National Center for Advancing Translational Sciences (NCATS), 2010).
# Values joined by “and” are separate entries in the source; they are usually repeats but may differ in a detail not shown here. Identical values can stand only once. About 6,900 (2%) of roughly 340,000 compounds were called active. Rule as the data show it: active = inhibition above about 30%; inactive = below that, where a call was filed. Many of the other results were omitted from the sample, so actives are more common in it than they were. Some structures have more than one record in an assay (separate samples or runs), and their calls can disagree.
# Molecular target: D(2) dopamine receptor (Homo sapiens) (UniProt P14416)
# Experiment: HTS Assay for Allosteric Antagonists of the Human D2 Dopamine Receptor: Primary Screen for Antagonists; also: 0% is about no effect
# Conditions: HEK293 TREx D2 cells, calcium flux, dopamine EC80; at 10 µM; stronger effect = higher value
# Procedure, shortened: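 Overnight-induced (tetracycline, 30 C) HEK293 T-REx cells carrying force-coupled D2 receive a no-wash calcium dye, then compound, then EC80 dopamine at 180 s; signals are read kinetically throughout.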
# D(2) dopamine receptor (Homo sapiens), sequence (P14416 whole entry, looked up): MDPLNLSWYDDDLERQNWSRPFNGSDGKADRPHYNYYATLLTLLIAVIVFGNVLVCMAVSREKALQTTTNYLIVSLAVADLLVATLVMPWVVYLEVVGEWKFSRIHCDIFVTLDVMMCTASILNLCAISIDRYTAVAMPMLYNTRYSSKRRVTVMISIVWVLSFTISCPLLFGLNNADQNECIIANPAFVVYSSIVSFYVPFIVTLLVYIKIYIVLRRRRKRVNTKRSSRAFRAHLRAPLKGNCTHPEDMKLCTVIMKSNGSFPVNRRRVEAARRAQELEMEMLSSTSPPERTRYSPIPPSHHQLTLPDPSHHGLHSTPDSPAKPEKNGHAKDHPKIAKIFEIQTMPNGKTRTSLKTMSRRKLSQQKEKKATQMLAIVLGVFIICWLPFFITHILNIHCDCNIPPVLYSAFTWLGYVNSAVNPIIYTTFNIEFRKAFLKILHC
row,SMILES,inhibition
1,O=S(=O)(NCCCCCCNS(=O)(=O)c1c(F)cccc1F)c1ccc2c(c1)OCCO2,-4.68% (inactive)
2,Cn1c(-c2ccc(C(F)(F)F)cc2)cc2onc(-c3ccccc3)c2c1=O,8.4% (inactive)
3,CC1CN(CCCOc2ccccc2-c2ccccc2)CC(C)O1 (configuration not stated),49.7% (active)
4,Cc1nnc(SC(C)C(=O)Nc2ccc(S(=O)(=O)NC3CCCCC3)cc2)s1 (configuration not stated),61.3% (active)
5,COc1ccc(NC(=O)C(=O)NCC(c2ccco2)N2CCc3ccccc3C2)cc1 (configuration not stated),-3.07% (inactive)
6,CCCCCCSc1nsc(N)n1,51.1% (active)
7,Cc1ccc(Cl)c(OCC(=O)N2CCc3ccccc3C2)c1,2.48% (inactive)
8,Cc1nn(Cc2ccccc2)c(C)c1CNC(=O)c1ccc(F)c(S(=O)(=O)N2CCOCC2)c1,5.64% (inactive)
9,COc1cccc(-n2c(Cc3cc(=O)[nH]c(=O)[nH]3)nnc2SCC(=O)Nc2ccccc2)c1,-4.57% (inactive)
10,CC(OC(=O)c1ccc(S(=O)(=O)N2CCOCC2)cc1)c1ccccc1 (configuration not stated),-6.07% (inactive)
11,CN(C)C1=NC[C@H](Cc2ccccc2)N1CCc1ccc(F)cc1,-4.3% (inactive)
12,N#CC1(NC(=O)COC(=O)Cc2n[nH]c(=O)c3ccccc23)CCCCC1,-5.98% (inactive)
13,Cc1cc(C)n(-c2nnc(C)n2NC(=O)c2cccc(Cl)c2)n1,46.8% (active)
14,CCCCN(CCCC)CC(O)Cn1c2ccccc2c(=O)c2ccccc21 (configuration not stated),0.545% (inactive)
15,CN(CC(=O)Nc1ccc(S(=O)(=O)N2CCCC2)cc1)Cc1ccc(Cl)c(Cl)c1,-19.3% (inactive)
16,CCC(CC)C(=O)Nc1ccc(S(=O)(=O)Nc2nccs2)cc1,32.1% (active)
17,CC(C)(C)C(=O)CSc1ccc(S(=O)(=O)N2CCCC2)cn1,5.12% (inactive)
18,Cc1noc(C)c1COc1ccccc1C(=O)N(C)CC(=O)Nc1cccc(F)c1,6.3% (inactive)
19,CC(C)C(NC(=O)c1c(F)cccc1F)C(=O)NCc1ccncc1 (configuration not stated),-6.22% (inactive)
20,CC(C)c1ccc(OCC(O)CN2CCN(c3ccccn3)CC2)cc1 (configuration not stated),74.5% (active)
21,Cc1ccc(S(=O)(=O)N2CCCCC2)cc1C(=O)N1CCN(CCO)CC1,-6.17% (inactive)
22,CC(C)CNC(=O)c1cc(-c2ccc(Br)cc2)on1,-7.31% (inactive)
23,O=C(CCc1ccccc1)Nc1ncc([N+](=O)[O-])s1,-6.9% (inactive)

row,SMILES,inhibition
1,COc1ccc(CCNC(=O)COC(=O)Cc2cccc(F)c2)cc1,6.51% (inactive)
2,CCCC1C(=O)N2C(N(C)C)=Nc3ccc(C)cc3N2C1=O (configuration not stated),-7.75% (inactive)
3,CC(NC(=O)c1ccccc1F)c1cccc2ccccc12 (configuration not stated),10.4% (inactive)
4,O=C(c1ccc2c(c1)OCCO2)C1CCN(S(=O)(=O)c2cccc(F)c2)CC1,61.3% (active)
5,Cc1ccc(NC(=O)c2cccc(S(=O)(=O)N3CCCc4ccccc43)c2)nc1,7.09% (inactive)
6,Cc1cc(NC(=O)Nc2ccc(Cl)cc2)n(-c2ccccc2)n1,40.6% (active)
7,CCCCN(CC(=O)NC(C)(C)C)C(=O)C(=O)Nc1ccc2c(c1)OCCO2,64.1% (active)
8,CC(C)c1ccc(C(=O)NCCCc2ccccc2)cc1,-23.5% (inactive)
9,N[C@@H](Cc1ccccc1)C(=O)N1CCOCC1,-3.78% (inactive)
10,O=C(COC(=O)c1ccccc1SCC(=O)NC1CCCCC1)NC1CCCCC1,-0.864% (inactive)
11,COc1cccc(C2CC(c3cccs3)=NN2C(=O)CSC2=NCCS2)c1OC (configuration not stated),31.4% (active)
12,COc1ccc(Cn2nnc3c(=O)[nH]c(C4CCN(C(=O)c5ccccc5Cl)CC4)nc32)cc1,5.81% (inactive)
13,Brc1ccc(CN2CC[C@H]3C=CCc4cccc(c43)C2)cc1,-16.8% (inactive)
14,CN(C(=O)COC(=O)c1ccc(Br)o1)c1c(N)n(Cc2ccccc2)c(=O)[nH]c1=O,1.2% (inactive)
15,CN(CC(=O)NCC(c1ccccc1)N1CCCC1)S(=O)(=O)c1ccc(Cl)cc1 (configuration not stated),11.7% (inactive)
16,CC(=O)Nc1ccc(NC(=O)C(C)OC(=O)c2ccccc2C(=O)c2ccc(Cl)c([N+](=O)[O-])c2)cc1 (configuration not stated),36.3% (active)
17,CCn1nc(C(=O)NNC(=O)C2CSC3(C)CCC(=O)N23)c2ccccc2c1=O (configuration not stated),-19.4% (inactive)
18,Cc1c(NS(=O)(=O)c2cc(C(=O)NCCc3ccc(F)cc3)cc(Cl)c2Cl)c(=O)n(-c2ccccc2)n1C,0.733% (inactive)
19,COC(=O)CNc1nc(Cl)nc(N2CCC(C)CC2)n1,35.9% (active)
20,CC(C)(C)n1ncc2c(=O)n(Cc3c(Cl)cccc3Br)cnc21,-6.49% (inactive)
21,COc1ccc(-c2cc(C(=O)NCCCN3CCCC3=O)c3ccccc3n2)cc1OC,13.7% (inactive)
22,N/C(=N\OC(=O)/C=C/c1ccccc1)c1ccc(Br)cc1,-2.34% (inactive)
23,O=C(CN1CCCCC1)Nc1ccccc1C(=O)NC1CC1,7.71% (inactive)

row,SMILES,inhibition
1,CN(Cc1cccs1)C(=O)CN1C(=O)c2ccccc2S1(=O)=O,-30.6% (inactive)
2,CCCCN(C(=O)c1ccc2ccccc2c1)c1c(N)n(CCCC)c(=O)[nH]c1=O,-22.6% (inactive)
3,CC1(C)CC(=O)C=C(c2ccc(Cl)c(C(F)(F)F)c2)C1,4.19% (inactive)
4,CCN(C(=O)CSc1ncnc2sccc12)c1c(N)n(Cc2ccccc2)c(=O)[nH]c1=O,-15.3% (inactive)
5,CCOC(=O)CCCN1CC(O)=C(c2nc3ccccc3s2)C1=N,15.9% (inactive)
6,O=C(CN1CCCCC1)NC(=O)Nc1ccccc1F,-3.1% (inactive)
7,Cn1c(CC(=O)NNC(=O)c2ccccc2F)nc2ccccc21,-9.97% (inactive)
8,CCc1nn(CCCN2CCN(c3cccc(Cl)c3)CC2)c(=O)n1CCOc1ccccc1,10.2% (inactive) and 47% (active)
9,COCCN(CCOC)C(=S)Nc1ccccc1Cl,3.22% (inactive)
10,CN(CC(=O)Nc1ccc(F)cc1)CC(=O)Nc1ccc(Cl)c(S(=O)(=O)N2CCOCC2)c1,-2.29% (inactive)
11,Cc1ccc(C)c(C(=O)COC(=O)Cn2[nH]c(=O)c3ccccc3c2=O)c1,-1.59% (inactive)
12,CC1CCN(c2ccc([N+](=O)[O-])c(SCCO)c2)CC1,-11.8% (inactive)
13,O=C(COC(=O)C1CCCCC1)Nc1ccc([N+](=O)[O-])cc1,35.3% (active)
14,O=C(CCN1CCN(C/C=C/c2ccccc2)CC1)Nc1ccccc1Cl,31.9% (active)
15,C/C(=N/NC(=O)c1ccc(NC(=O)c2ccc(F)cc2)cc1)c1ccccc1,14.8% (inactive)
16,CN(CCOc1ccccc1)C(=O)c1cc(-c2ccco2)nc2ccccc12,3.66% (inactive)
17,CC(C)(C)NC(=O)C(c1ccc(Cl)cc1)N(CCO)C(=O)c1snc(C(N)=O)c1N (configuration not stated),-7.69% (inactive)
18,CSCc1ccc(C(=O)Nc2cc(C)cc(C)c2)cc1,30.3% (active)
19,C#CCOCCOCCOCCNc1nc(N2CCN(C(=O)CCCCCCCCCCNC(=O)[C@H]([C@@H](C)CC)n3cc(CCCCN=C(N)N)nn3)CC2)nc(N2CCN(C(=O)CCCCCCCCCCNC(=O)[C@H](CO)n3cc(CCCSC)nn3)CC2)n1,1.17% (inactive)
20,O=C(Cn1c(=O)sc2ccccc21)Nc1ccc2c(c1)OCCO2,-10.2% (inactive)
21,CC(=O)Nc1ccc(NC(=O)C(NS(=O)(=O)c2ccc3c(c2)OCCO3)C(C)C)cc1 (configuration not stated),-6.92% (inactive)
22,COc1cc(OC)cc(-c2c(-c3cccs3)c3cc(-c4ccc(OC)cc4F)ccc3n2C)c1,-3.09% (inactive)
23,CC(=O)C1=C(C)NC(=O)NC1c1cc(Br)ccc1OCC#N (configuration not stated),-0.972% (inactive)

row,SMILES,inhibition
1,O=C(NCC1CCCO1)c1cc2c(s1)CCCC2 (configuration not stated),24.5% (inactive)
2,O=C(c1ccccc1)c1ccc2nc(N3CCCCC3)c3nncn3c2c1,-2.11% (inactive)
3,COc1ccccc1NC(=O)COC(=O)COc1ccccc1F,-3.39% (inactive)
4,O=C(CC(c1ccccc1)c1ccccc1)NCC(O)c1ccc([N+](=O)[O-])cc1 (configuration not stated),-8.44% (inactive)
5,CCN(CC(=O)Nc1c(F)cccc1F)C(=O)c1ccc(Sc2nncn2C)c([N+](=O)[O-])c1,-7.81% (inactive)
6,CC(C)c1ccc(S(=O)(=O)N2CCN(C(C)C(=O)NC3CCCC3)CC2)cc1 (configuration not stated),-16.2% (inactive)
7,COC(=O)CNS(=O)(=O)c1ccc(Cc2ccc(S(=O)(=O)NCC(=O)OC)cc2)cc1,41.3% (active)
8,CC1CC(C)CN(CCOc2cccc3ccccc23)C1 (configuration not stated),55.1% (active)
9,CCC[C@H]1CCCC/C=C\CCCC(=O)OCCN1C(=O)OC(C)(C)C,-5.66% (inactive)
10,CC(C(=O)Nc1ccc(S(=O)(=O)N2CCCC2)cc1)N(C)Cc1ccc(F)cc1 (configuration not stated),-65.3% (inactive)
11,COc1ccc(-n2nnnc2SCC(=O)NCc2cccs2)cc1,-2.89% (inactive)
12,O=C(Nc1ccc(N2CCOCC2)c(Cl)c1)c1ccc(S(=O)(=O)N2CCOCC2)cc1,34.4% (active)
13,CC1CN(c2nc(Nc3ccccc3)nc(N)c2[N+](=O)[O-])CC(C)O1 (configuration not stated),13.4% (inactive)
14,CCOC(=O)C1CCCN(C(=O)COc2ccc(N(C)S(=O)(=O)c3ccc(C)cc3)cc2)C1 (configuration not stated),15.8% (inactive)
15,CCCCN(C(=O)C1=NN(c2cc(C)ccc2C)C(=O)CC1)c1c(N)n(CCC)c(=O)[nH]c1=O,-7.61% (inactive)
16,CN1CCN(S(=O)(=O)c2ccc(N3CCN(c4ccccc4O)CC3)c([N+](=O)[O-])c2)CC1,6.91% (inactive)
17,COc1cccc(C2=CC(=O)C[C@H](c3ccc(OC)c(OC)c3)C2)c1,9.37% (inactive)
18,C[C@@H](NC(=O)c1nc[nH]c1C(=O)N1CCN(C(=O)OC(C)(C)C)CC1)c1ccccc1,4.62% (inactive)
19,COc1cc(C2C(C#N)=C(C)NC3=C2C(=O)CC(C)(C)C3)ccc1O (configuration not stated),-7.78% (inactive)
20,CC(=O)NC12CC3CC(C1)CC(C(=O)N1CCN(S(=O)(=O)c4cccs4)CC1)(C3)C2,-3.14% (inactive)
21,COc1ccc(S(=O)(=O)N2CCN(CC(=O)NCC3(N4CCOCC4)CCCCC3)CC2)cc1,-1.88% (inactive)
22,CCOC(=O)N1CCN(C(=O)C2CCN(S(=O)(=O)c3cc(Cl)ccc3OCC)CC2)CC1,-9.59% (inactive)
23,COC(=O)[C@]1(C)CCC[C@@]2(C)C3CC[C@]4(OC(C)=O)C[C@@]3(CCC21)CC4=NO (some centres not stated),2.69% (inactive)
